Experimental data as given in PubChem BioAssay AID1159580 (chemical genetic matrix, 2015).
The whole screen tested about 5,500 compounds, of which about 2,000 (36%) were called active. Roughly 18% stayed inconclusive and do not appear here. Rule as the data show it: active = normalized growth mostly below about 0.91 (no sharp cut-off); inconclusive = no clear call, values can overlap the other calls; inactive = mostly above about 0.92. The list shows a part of the results.

Assay: chemical genetic growth profiling, strain panel (AID 1159580);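 also: tested at 20 µM; growth read once vehicle control cultures reached saturation at 30 °C; 1 = growth at the plate median or of vehicle wells; lower values mean less growth of the strain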
Conditions: S. cerevisiae deletion strains, growth OD

Measured: normalized growth

COc1cc2c(cc1OC)-c1cc(=Nc3c(C)cc(C)cc3C)n(C)c(=O)n1CC2
inactive: locus YAL040C, strain CLN3, stronger effect = lower value 0.995 | locus YCL061C, strain MRC1 (second series), stronger effect = lower value 0.998 | locus YDR363W, strain ESC2, stronger effect = lower value 1 | locus YER002W, strain NOP16, stronger effect = lower value 1.02 | locus YGR078C, strain PAC10, stronger effect = lower value 1.01 | locus YJR075W, strain HOC1, stronger effect = lower value 0.97 | locus YMR307W, strain GAS1, stronger effect = lower value 0.998 | locus YNL153C, strain GIM3, stronger effect = lower value 0.999 | locus YNL175C, strain NOP13, stronger effect = lower value 0.996 | locus YNL197C, strain WHI3, stronger effect = lower value 1.01 | locus YNL224C, strain SQS1, stronger effect = lower value 1.01 | locus YOR083W, strain WHI5 (second series), stronger effect = lower value 1.02 | locus YPL241C, strain CIN2, stronger effect = lower value 0.993
